Our source for the inhibition values is PubChem BioAssay.

The nature of test [1]: NFkB reporter suppression in cystic fibrosis bronchial cells – cell-based, uHTS hits, panel, cytotoxicity readout, dose response (AID 624344). The note with it: CF bronchial epithelial cells, PAF-induced NFkB reporter inhibition, with PAF, run 1; at 79 µM (top of the series) unless noted.
Test in test [2]: as above
Conditions: CF bronchial epithelial cells, PAF-induced NFkB reporter inhibition, with PAF, run 2; at 79 µM (top of the series) unless noted.

The inhibition is the drop in the measured response relative to a control, in per cent.

For `COc1ccc(CNc2nn3c(-c4cccc(C(=O)N(C)C)c4)cnc3s2)cc1`, the figures for the inhibition in test [1] and in test [2] were 113% and 104%, respectively.
For `c1ccc2c(-c3ccc4nncn4c3)cncc2c1` the same measures were 92.3% and 79%.
Consider `Cn1cccc1C(=O)NC(=O)COC(=O)c1ccc(S(C)(=O)=O)c([N+](=O)[O-])c1`, for which the values for the inhibition in test [1] and in test [2] were 92.6% and 98.1%, respectively.
`CC(=O)Oc1c(Cl)cc(N(C(C)=O)S(=O)(=O)c2ccccc2)c2ccccc12`: the inhibition in test [1] came to 89.7%; in test [2], 108%.
The corresponding values for `COc1cc2c(c(OC)c1OC)-c1ccc(NCc3ccccc3)c(=O)cc1C(NC(C)=O)CC2` (stereo not given) are 94.4% and 112%.
Consider `CCc1cc2c(Sc3nc4ccccc4s3)ncnc2s1`, for which the results for the inhibition in test [1] and in test [2] were 114% and 98.3%, respectively.
For the compound `Cc1c(NC(=O)c2cc(-c3cccs3)nc3ccccc23)c(=O)n(-c2ccccc2)n1C`, the inhibition was found to be 112% in test [1] and 103% in test [2].
For `Clc1ccccc1C1=Nn2c(nnc2-c2ccncc2)SC1` the same measures were 109% and 100%.
For the compound `COc1cccc2c(SCC(=O)N/N=C/c3ccccc3)cc(C)nc12`, the inhibition was found to be 104% in test [1] and 106% in test [2].
As for `O=C(NCCCSc1ccccc1)c1cc(Cl)ccc1O`, the inhibition was 106% in test [1] and 117% in test [2].
For `CC(C)(C)OC(=O)NCC(=O)Oc1cc2oc(=O)cc(-c3ccccc3)c2cc1Cl` the same measures were 117% and 104%.
On to `N#Cc1c(-c2ccc(Cl)cc2)n(O)c2ccccc12`, for which the inhibition in test [1] worked out at 111%; in test [2], 103%.
On to `CCOC(=O)Cc1nnc2c(Nc3ccc(Cl)cc3)nc3nonc3n12`, for which the inhibition was determined as 110% in test [1] and 101% in test [2].
Turning to `CCOC(=O)C1=C(C)Nc2ccccc2N=C1NC(=O)c1oc2ccccc2c1COC`, the inhibition in test [1] is 90.5%; in test [2], 101%.
`C=C1C(=O)C23C(O)C1CCC2C12COC3(O)C(O)C1C(C)(C)CCC2O` (stereo not given): the inhibition in test [1] was 87.7%; in test [2], 76.9%.
